Only some compounds are listed: those with a hit (about 1.7% of all), similar ones and a draw of the others.
ABCB6 inh MLPCN: ABCB6 transporter inhibitors, primary screen, K562-ABCB6 cells, flow cytometry, MLPCN library; ATP-binding cassette sub-family B member 6 (Homo sapiens), Q9NP58; K562-ABCB6 porphyrin accumulation, 1 h; stronger effect = lower value; fluorescence ratio to DMSO, % at 10 µM; 0.19% of 360,000 active; AID 602162, 2011;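 active means fluorescence ratio to DMSO below 75%, the collection mean minus 3 SD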;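 further: signal is porphyrin accumulated inside mitochondria; lower ratio means ABCB6 inhibition with less porphyrin fluorescence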
Target sequence (Q9NP58 whole entry, looked up): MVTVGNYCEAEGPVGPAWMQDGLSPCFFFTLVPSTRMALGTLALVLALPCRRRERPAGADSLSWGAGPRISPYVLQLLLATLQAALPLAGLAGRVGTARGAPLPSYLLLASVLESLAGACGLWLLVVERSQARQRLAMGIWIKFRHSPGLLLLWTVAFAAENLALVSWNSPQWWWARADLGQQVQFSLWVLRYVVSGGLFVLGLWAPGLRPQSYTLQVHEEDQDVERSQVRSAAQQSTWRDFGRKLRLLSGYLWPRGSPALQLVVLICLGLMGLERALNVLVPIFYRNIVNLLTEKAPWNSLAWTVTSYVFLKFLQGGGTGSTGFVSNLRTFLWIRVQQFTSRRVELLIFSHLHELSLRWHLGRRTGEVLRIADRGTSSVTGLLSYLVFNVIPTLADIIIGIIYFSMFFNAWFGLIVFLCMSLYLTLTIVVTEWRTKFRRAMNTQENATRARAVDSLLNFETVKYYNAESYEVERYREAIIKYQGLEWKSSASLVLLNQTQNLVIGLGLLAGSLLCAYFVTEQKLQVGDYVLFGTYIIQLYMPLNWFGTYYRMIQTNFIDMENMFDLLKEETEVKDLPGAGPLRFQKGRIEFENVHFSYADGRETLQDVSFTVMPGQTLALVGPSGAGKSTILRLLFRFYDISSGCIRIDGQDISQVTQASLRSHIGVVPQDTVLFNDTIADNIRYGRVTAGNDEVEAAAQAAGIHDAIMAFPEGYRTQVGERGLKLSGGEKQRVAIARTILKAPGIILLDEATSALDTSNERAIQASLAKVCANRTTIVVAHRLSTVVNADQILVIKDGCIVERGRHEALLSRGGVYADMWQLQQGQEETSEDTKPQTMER
TLR9-MyD88 inh: inhibitors of TLR9-MyD88 association in cells, primary screen, cell-based, CHO, BLA complementation, fluorescence; Toll-like receptor 9 (Homo sapiens) + Myeloid differentiation primary response protein …; CCF4 FRET ratio; inhibition, % at 4.98 µM; 0.21% of 340,000 active;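 active means inhibition above the mean over all tested compounds plus 3 SD, cut at about 21% in these data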
NOD2-RIPK2 inh: NOD2-RIPK2 binding disruptors in cells, primary screen, fluorescence, CHO cells, BLA complementation | CCF4 ratio | inhibition, % at 4.98 µM | 0.38% of 360,000 active; in the data active means inhibition above about 21%
Myeloid diff 2: induction of myeloid progenitor differentiation, primary screen, cell-based, flow cytometry, MLPCN library; ER-HoxA9 myeloid progenitors, lysozyme-GFP differentiation; calls only at 10 µM; 1% of 360,000 active; AID 624256, 2012;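 active means normalized GFP-positive differentiation at or above the plate's own cutoff, the solvent-only control mean plus 3 SD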;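 further: cells exposed to compound for four days before flow analysis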
TLR4 MyD88 comp: inhibitors of TLR4-MyD88 association in cells, primary screen, cell-based, HeLa CL3-4, BLA complementation, FRET ratio; Toll-like receptor 4 (Homo sapiens) + Myeloid differentiation primary response protein …; HeLa CL3-4 TLR4/MyD88 BLA complementation; inhibition, % at 8.4 µM; 0.18% of 200,000 active; AID 861, 2007; in the data active means inhibition above about 25%
Myeloid diff CP1: inducers of myeloid progenitor differentiation, confirmation, cell-based, GFP/Mac1 flow cytometry, cherry pick 01 | shares compounds with Myeloid diff 2 | ER-HoxA9 myeloid progenitors, GFP/Mac1 double-positive flow | calls only | 2% of 2,300 active;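 active means share of green or green-and-red cells above 9 and 9% in run 1 or 4 and 3% in run 2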
GFP autofluor: flagged as fluorescent in myeloid differentiation counter-screen. shares compounds with Myeloid diff 2. ER-HoxA9 myeloid progenitors, no estrogen, GFP autofluorescence flow cytometry; vehicle wells 0%, positive control 100%. fluorescence response, % (no concentration beside the values). 7.4% of 2,300 active. AID 651707;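 active means over 5% cells positive for green fluorescent reporter, or over 2% positive for both it and APC stain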
Each line names hits and unclear results; the compound was inactive in the other large screens (follow-up assays come after a bar, where shown).

Oc1[nH]c(N=C2N=c3ccccc3=N2)c2ccccc12	none (no result: TLR4 MyD88 comp)
Cc1ccc(-c2ccc(SCC(=O)c3ccccc3)nn2)cc1	none
CC1(C(=O)NS(=O)(=O)c2cccc(C#N)c2)CCN1C(=O)Cc1ccc(-c2ccccc2)cc1 (centres undefined)	none (no result: TLR9-MyD88 inh, TLR4 MyD88 comp)
COc1ccc(S(=O)(=O)Nc2ccc(F)cc2F)cc1C(=O)N1CCOCC1	none (no result: TLR4 MyD88 comp)
O=C(Cc1ccccc1)NCC(=O)OCC(=O)c1ccc(OC(=O)c2ccccc2)cc1	none | Myeloid diff CP1 inactive | GFP autofluor inactive
CCc1ccc(S(=O)(=O)N2CC(=O)Nc3ccccc32)cc1	none
Cc1ccc(CC(=O)N/N=C/c2ccc3c(c2)OCO3)cc1	none
O=C(O)c1cccnc1Nc1ccc(Cl)cc1	Myeloid diff 2 active | Myeloid diff CP1 active | GFP autofluor inactive
COc1ccc(OC)c(C(C)NC(=O)C23CC4CC(CC(C4)C2)C3)c1 (centres undefined)	none (no result: TLR4 MyD88 comp)
C/C(=N\Nc1ccc([N+](=O)[O-])cc1)c1ccc(C#N)cc1	none (no result: TLR4 MyD88 comp)
CCCCN1C(N)=NC[C@@H]1Cc1ccc(O)cc1	Myeloid diff 2 active (no result: TLR4 MyD88 comp) | Myeloid diff CP1 inactive | GFP autofluor inactive
CCN1/C(=C/c2ccc3ccccc3[n+]2CCCS(=O)(=O)[O-])C=Cc2cc(C)ccc21	none (no result: TLR4 MyD88 comp)
COc1ccc(NC(=O)CSc2nc3scc(C)c3c(=O)[nH]2)cc1	none (no result: TLR4 MyD88 comp)
Cc1cccc(NC(=O)c2cc(NC(=O)c3ccco3)ccc2Cl)n1	none | Myeloid diff CP1 inactive | GFP autofluor inactive
CSC[C@H](NC(=O)COc1cc2c(c3oc(=O)c(C)c(C)c13)CCC(C)(C)O2)C(=O)O	none (no result: TLR4 MyD88 comp)
Cc1ccc(-c2nc(CS(=O)CC(=O)NC3CCCC(C)C3C)c(C)o2)cc1 (centres undefined)	none (no result: TLR4 MyD88 comp)
CCOC(=O)c1cc2sccc2n1CC(=O)N1CCCc2ccccc21	Myeloid diff 2 active | Myeloid diff CP1 inactive | GFP autofluor inactive
COC(=O)c1ccc(Nc2cc(C)nc3ccc(C)cc23)cc1	Myeloid diff 2 active (no result: TLR4 MyD88 comp) | Myeloid diff CP1 inactive | GFP autofluor inactive
c1ccc(CNc2nc(-c3cccs3)nc3ccccc23)nc1	none | Myeloid diff CP1 inactive | GFP autofluor inactive
CCc1ccc(/C=C/c2c([N+](=O)[O-])c(=O)n(C)c(=O)n2C)cc1	none (no result: TLR4 MyD88 comp) | Myeloid diff CP1 inactive | GFP autofluor inactive
CC1CCN(S(=O)(=O)c2ccc(NC(=O)C3CCCCC3C(=O)O)cc2)CC1 (centres undefined)	none (no result: TLR4 MyD88 comp)
CCN1/C(=N\N)c2cccc3cccc1c23	Myeloid diff 2 active | Myeloid diff CP1 inactive | GFP autofluor 94
O=C1C=C(O)CC2(CCCCC2)C1	Myeloid diff 2 active (no result: TLR9-MyD88 inh, TLR4 MyD88 comp) | Myeloid diff CP1 inactive | GFP autofluor inactive
CC1(C(=O)NS(=O)(=O)c2ccccc2C(F)(F)F)CCN1C(=O)CCc1ccccc1 (centres undefined)	none (no result: TLR9-MyD88 inh, TLR4 MyD88 comp)
Cc1nnc2sc(-c3ccc(NC(=O)CSc4ccc(Cl)cc4)cc3)nn12	none
COC(=O)[C@H]1[C@H]2C[C@@H]3c4[nH]c5cc(OC)ccc5c4CCN3C[C@H]2C[C@@H](OC(=O)c2cc(OC)c(OC)c(OC)c2)[C@@H]1OC	none (no result: TLR4 MyD88 comp)
O=C(NC1CC2CCC1C2)c1ccco1 (centres undefined)	none (no result: TLR4 MyD88 comp) | Myeloid diff CP1 inactive | GFP autofluor inactive
CC(=O)c1c(N2CCOCC2)[nH]c(-c2ccccc2)nc1=S	Myeloid diff 2 active | Myeloid diff CP1 active | GFP autofluor inactive
O=C(NCc1ccco1)c1ccc2c(c1)N(Cc1ccccc1)CCS2	none (no result: TLR4 MyD88 comp) | Myeloid diff CP1 inactive | GFP autofluor inactive
COc1ccccc1NC(=O)c1ccc(C(=O)Nc2ccccc2OC)nc1	none (no result: TLR4 MyD88 comp)
O=C(COc1ccccc1F)Nc1nnc(C2CCCC2)s1	none (no result: TLR4 MyD88 comp)
CN(c1ccc(C(=O)NCc2ccc3c(c2)OCO3)cc1)S(=O)(=O)c1ccccc1	none | Myeloid diff CP1 inactive | GFP autofluor inactive
COc1ccc(-n2cc(C#N)c(=O)n(Cc3ccc(F)cc3)c2=O)cc1	none
O=[N+]([O-])c1ccc(-c2ccc(/C=N/Nc3nc(N4CCCC4)nc(N4CCCC4)n3)o2)cc1	Myeloid diff 2 active | Myeloid diff CP1 inactive | GFP autofluor 6.0
COc1cc(S(=O)(=O)N2CCC(c3nc4ccccc4s3)CC2)ccc1S(=O)(=O)N1CC(C)CC(C)C1 (centres undefined)	none | Myeloid diff CP1 inactive | GFP autofluor inactive
C=CCN(CC=C)C(=O)C1c2ccccc2Oc2ccccc21	none (no result: TLR4 MyD88 comp)
CC12C(=O)N(CCC(=O)O)C(=O)C1C1C=CC2C1 (centres undefined)	Myeloid diff 2 active | Myeloid diff CP1 inactive | GFP autofluor inactive
CCN(CC)CCOc1ncnc2c1oc1ccccc12	none
Cc1cc(C)n2ncc(C(=O)NCc3cccnc3)c2n1	Myeloid diff 2 active | Myeloid diff CP1 inactive | GFP autofluor inactive
Cc1ccc(NS(=O)(=O)c2ccc(Cl)c(C(=O)Nc3ccccc3-c3nc4ccccc4[nH]3)c2)cc1C	none | Myeloid diff CP1 inactive | GFP autofluor inactive
OC(CN1CCN(c2ccccc2)CC1)Cn1c2ccccc2c2ccccc21 (centres undefined)	none
COc1ccccc1-n1cnc2cc(NC(=O)c3ccco3)ccc21	Myeloid diff 2 active | Myeloid diff CP1 inactive | GFP autofluor inactive
Cn1c(=O)c2c(ncn2CCOc2ccc(F)cc2)n(C)c1=O	none (no result: TLR4 MyD88 comp)
CC1(C)CC2CC(C)(CN2/C=C2/CCCCC2=O)C1 (centres undefined)	none (no result: TLR4 MyD88 comp)
CC(C)c1ccccc1NC(=O)COC(=O)Cc1c[nH]c2ccccc12	none
O=C(/C=C\Nc1ccccn1)c1ccc(Cl)cc1	Myeloid diff 2 active | Myeloid diff CP1 inactive | GFP autofluor inactive

Compound activity (PubChem BioAssay)
